PubChem BioAssay (EPA / NIEHS)
Where “and” joins values, the source holds several entries; their conditions need not be identical. Equal entries are not always repeated. Some compounds were tested as several samples or in several runs, with calls that do not always agree. Calls of active or inactive are those of the source. The calls were made as follows: active = hit-call score of the fitted dose curve at least 0.9, where 1 is the maximum; inactive = score below 0.9.

Read-out: Collagen III, COL3A1 (gene 1281)
Assay: BSK_MyoF_CollagenIII: BioMAP Diversity Plus: MyoF Assay for Collagen III Biomarker Activity (AID 2284239)
Conditions: primary human lung fibroblasts
Description: BSK_MyoF is a cell-based, multiplexed-readout assay that uses lung fibroblasts, […], with measurements taken at 24 hours after chemical dosing in a microplate: 96-well plate.BSK_MyoF_CollagenIII is an assay component measured in the BSK_MyoF assay. It measures Collagen III antibody related to regulation of gene expression using ELISA technology.Data from the assay component BSK_MyoF_CollagenIII was analyzed at the endpoint, BSK_MyoF_CollagenIII, in the positive analysis fitting direction relative to DMSO as the negative control and baseline of activity. Using a type of binding reporter, gain or loss-of-signal activity can be used to understand protein changes. To generalize the intended target to other relatable targets, this assay endpoint is annotated to the 'cell adhesion molecules' intended target family, where the subfamily is 'collagen'.
The levels of cell surface (or secreted, indicated by the prefix "s") biomarker endpoints were measured by ELISA. Overt cytotoxicity to cells in confluent adherent cultures (all systems other than the BT system) was assessed by measuring total protein levels using sulforhodamine B (SRB) staining in parallel cultures at the time of biomarker measurements, indicated as SRB endpoints. For proliferation assays for adherent cell types, individual cell types are cultured at sub-confluence and relative cell numbers quantified by SRB staining at time points optimized for each system (48 h: 3C and CASM3C systems; 72 h: BT and HDF3CGF systems; 96 h: SAg system). SRB was performed by staining cells with 0.1% SRB after fixation with 10% TCA and reading wells at 560 nm.Viability and proliferation of PBMC (T cells) was quantified by Alamar Blue reduction for the SAg and BT systems. For PBMC viability (referred to as PBMC Cytotoxicity within the assay endpoint names), cells were plated (75,000/well in a 96-well plate) and then chemical samples added for 1 h before addition of activators, SEB and TSST-1 (20 ng/mL final concentration each). Cells were incubated for 90 h. Then, Alamar Blue (20 uL/well) (Invitrogen, Cat DAL1100) was added for 6 h, and the plates were read with a fluorescence microplate reader at 546/580 nm (excitation/emission). For PBMC proliferation, cells were plated and activated as above but incubated for only 16 h prior to addition of Alamar Blue. Plates were read after 6 h.

| SMILES | outcome | AC50 |
| --- | --- | --- |
| CCN1CN(CC)CN(CC)C1 | inactive |  |
| COC(OC)(C(=O)c1ccccc1)c1ccccc1 | inactive |  |
| Clc1cc(Cl)c(Cl)c(Cl)c1Cl | inactive |  |
| C[N+](C)(C)CCCNS(=O)(=O)C(F)(F)C(F)(F)C(F)(F)C(F)(F)C(F)(F)C(F)(F)C(F)(F)C(F)(F)F |  | 48.8 µM (active) and 50.1 µM (active) |
| CC1=CC=C(C(C)C)CC1 | inactive |  |
| CC(C)CCCCCOC(=O)CS | inactive |  |
| CCCCCCCO | inactive |  |
| CC(Cl)COP(=O)(OCC(C)Cl)OCC(C)Cl (stereo not given) | inactive |  |
| Oc1ccc(/C=C/c2cc(O)cc(O)c2)cc1 | inactive |  |
| Nc1cccc(N)n1 | inactive |  |
| CCCCC1C(=O)N(c2ccccc2)N(c2ccccc2)C1=O | inactive |  |
| CCOC(=O)/C=C\C(=O)OCC | inactive |  |
| CC(C)[N+](C)(CCOC(=O)C1c2ccccc2Oc2ccccc21)C(C)C | inactive |  |
| CCCCCC1=CCCC1=O | inactive |  |
| C=CCCCCCCCCC=O | inactive |  |
| COc1ccc(C(=O)/C(Br)=C\C(=O)O)cc1 | inactive | 20 µM (active) |
| O=C(O)C(F)(F)C(F)(F)C(F)(F)C(F)(F)C(=O)O | inactive |  |
| c1ccc2sc(SSN3CCOCC3)nc2c1 |  | 28.4 µM (active) |
| CC(c1cc(C(C)(C)C)cc(C(C)(C)C)c1O)c1cc(C(C)(C)C)cc(C(C)(C)C)c1O | inactive |  |
| COc1ccc(C(=O)c2ccccc2)c(O)c1 | inactive |  |

| SMILES | outcome | AC50 |
| --- | --- | --- |
| C=C(C)C(=O)OCCCCCCCCCCCC | inactive |  |
| C=CC(=O)OCCCCCCCC(C)C | inactive |  |
| Fc1ccc(Br)cc1 | inactive |  |
| CC/C=C\C/C=C\C/C=C\CCCCCCCC(=O)OC |  | 10.6 µM (active) |
| C=CC(=O)NC(C)(C)C | inactive |  |
| CC(C)c1cccc(C(C)C)c1N | inactive |  |
| CC=C(C)C=CC=C(C)C | inactive |  |
| C=CC(=O)OCC(C)OCC(C)OCC(C)OC(=O)C=C (stereo not given) |  | 30.9 µM (active) |
| c1ccc2c(c1)[nH]c1ccccc12 | inactive |  |
| CCOC(=O)C1=NOC(c2ccccc2)(c2ccccc2)C1 | inactive |  |
| Oc1c(Cl)cc(Cl)c(Cl)c1Cl |  | 16.5 µM (active) |
| CCOC(=O)C1=NN(c2ccc(Cl)cc2Cl)C(C)(C(=O)OCC)C1 (stereo not given) | inactive |  |
| O=C1CCCCCCCCCCC1 | inactive |  |
| CC/C=C\CCOC(=O)c1ccccc1O |  | 36.1 µM (active) |
| CCC1(C)C(=O)N(Cl)C(=O)N1Cl (stereo not given) | inactive |  |
| Cc1c(O)cccc1O | inactive |  |
| O=C(Cl)c1c(Cl)c(Cl)c(C(=O)Cl)c(Cl)c1Cl | inactive |  |
| CCCCCCOC(=O)CCCCC(=O)OCCCCCC | inactive |  |
| CCCCCCC=O | inactive |  |
